Each structure is given as a SMILES string. Compounds without any hit were thinned out: in the full panel of roughly 83,000, 20% have a hit.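 Method: cells in 96-well plates; compound added at one concentration; 48 h incubation; percent growth measured; values under 10 scored active.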 Unmarked numbers belong to inactive results. Active and inactive are the calls of the source.

Common to all, as to assay: NCI-60 one-dose screen, 48 h (100 = growth as untreated, 0 = no growth, -100 = all killed)
What all share (conditions): 10 µM unless noted

Assay [1] relates to DU-145 prostate.
For assay [2], the system named is K-562 leukemia.
For assay [3], the system named is MALME-3M melanoma.
Assay [4] has as its system MDA-MB-231 breast.
The subject of assay [5] is RXF 393 renal.
The subject of assay [6] is SF-268 CNS.
Assay [7] concerns SF-295 CNS.
Assay [8] deals with SF-539 CNS.
Assay [9] relates to UACC-257 melanoma.
The test system of assay [10] is M14 melanoma.

On to `O=C(NNC(=S)Nc1ccccc1)c1ccncc1`, for which the growth in assay [1] is 115%; in assay [2] it was 106%; in assay [3], 108%; in [4], 111%; in [5] it was 114%; in assay [6] it was 105%. Further, the growth in assay [7] is 110%; in assay [8] it was 100%; in assay [9], 110%; in [10], 107%.
For `Cc1oc2c(Cc3ccc(NC(=O)c4ccc(Cl)cc4)cc3)ncnc2c1C(=O)NO`, the growth in assay [1] is 105%; in assay [2], 78.3%; in assay [3], 93.9%; in assay [4] it was 108%; in [5], 97.6%; in assay [6] it was 97.6%. Besides, the growth in assay [7] is 95.3%; in assay [8] it was 104%; in assay [9], 84%; in assay [10] it was 99.6%.
Regarding `C#CCn1cnc2cnc(Nc3cccc(NC(=O)CCl)c3)nc21`, the growth is 17.1% [6.25 µM] in assay [1]; 4.47% [6.25 µM] (active) in assay [2]; 28.1% [6.25 µM] in assay [3]; 14.6% [6.25 µM] in [4]; -27.5% [6.25 µM] (active) in [5]; 6.9% [6.25 µM] (active) in assay [6]. The growth was 16.1% [6.25 µM] in assay [7], -0.618% [6.25 µM] (active) in assay [8], 1.35% [6.25 µM] (active) in [9] and -49.1% [6.25 µM] (active) in assay [10].
Turning to `CON1CCC[C@]2(C)[C@H]3CC[C@@H]4[C@H]5[C@@H](O)C(C)(C)CC[C@]5(CO)CC[C@@]4(C)[C@]3(C)CC[C@H]2C1(C)C`, the growth was 99% in assay [1]; 87% in assay [2]; 110% in assay [3]; 90.5% in [4]; 112% in assay [5]; 100% in assay [6]. Besides, the growth is 102% in assay [7], 106% in assay [8], 97.5% in assay [9] and 99.6% in assay [10].
`O=S(=O)(Nc1ccc(F)cc1)c1ccc(-c2cnc(C3CC3)o2)cc1`: the growth in assay [1] was 34%; in assay [2], 11.9%; in [3], 46%; in assay [4], 49.7%; in assay [5] it was 25.9%; in assay [6], 45.5%. For the same compound, the growth is 30.2% in [7], 19.4% in [8], 43.4% in assay [9] and 12.2% in assay [10].
For `Cc1ccccc1SSc1ccccc1C`, the growth was 6.96% (active) in [1]; 99.1% in [2]; 104% in assay [3]; 82.7% in assay [4]; 73.8% in assay [5]; 95.2% in assay [6]. In addition, the growth in assay [7] was 80.3%; in [8], 104%; in [9], 105%; in assay [10], 85.2%.
Regarding `CCOC(=O)CCCn1c(-c2ccccc2)cc(-c2ccccc2)c(C#N)c1=O`, the growth was 97.1% in assay [1]; 81.8% in assay [2]; 108% in assay [3]; 86.8% in assay [4]; 79.2% in [5]; 88.4% in [6]. Further, the growth in assay [7] is 69.2%; in assay [8], 81.5%; in assay [9] it was 90.5%; in [10], 86.8%.
Turning to `O=[N+]([O-])c1cc(C(F)(F)F)ccc1Sc1ccc(C(F)(F)F)cc1[N+](=O)[O-]`, the growth in [1] is 64.4%; in assay [2], 8.04% (active); in [3], 61.9%; in assay [4] it was 72.4%; in assay [5], 93.1%; in assay [6] it was 63%. Further, the growth is 106% in assay [7], 61.1% in assay [8], 76.3% in assay [9] and 49% in assay [10].
Regarding `COc1ccc(C2Nc3nc(SC)nc(N)c3N=C3c4ccccc4CCC32)cc1` (stereo not given), the growth in assay [1] was 70.9%; in assay [2], 84.5%; in [3] it was 108%; in [4], 83.5%; in assay [5] it was 122%; in assay [6], 73.4%. In addition, the growth in assay [7] is 105%; in assay [8] it was 90.5%; in [9], 122%; in assay [10], 92.7%.
For the compound `CC12OC(CC(O)C1O)n1c3ccccc3c3c4c(c5c6ccccc6n2c5c31)C(=O)N(CCN1CCOCC1)C4=O` (stereo not given), the growth in [1] was 3.22% (active); in assay [2], 7.56% (active); in assay [3], -18% (active); in assay [4], 44.2%; in assay [5], -6.91% (active); in assay [6] it was 17.9%. Further, the growth in [7] is -14.5% (active); in [8] it was 6.03% (active); in assay [9] it was 14.7%; in assay [10], -3.54% (active).
For the compound `O=C(NCc1cccnc1)/C(=C\c1ccc(Br)cc1)S(=O)(=O)c1ccccc1`, the growth in assay [1] is -86.8% (active); in assay [2], 29.7%; in [3], -20.5% (active); in [4] it was -65.7% (active); in [5] it was -88% (active); in assay [6], -30.9% (active). Also, the growth in [7] is 13.9%; in assay [8], -59% (active); in assay [9], -20.5% (active); in assay [10], -41.1% (active).
As for `COC(=O)[C@H]1Cc2c([nH]c3ccccc23)[C@@H](c2cccs2)N1`, the growth was 106% in assay [1]; 104% in assay [2]; 97.6% in assay [3]; 95.1% in assay [4]; 107% in assay [5]; 98.9% in [6]. Also, the growth is 100% in assay [7], 93.1% in assay [8], 105% in assay [9] and 107% in [10].
